Assay results reported in the supplement of paper PMC11732987, “Enantioselective OTUD7B fragment discovery through chemoproteomics screening and high-throughput optimisation” (Communications Chemistry, 2025).

Tests used:
Assay in all cases: log2 ratio of Biotin-Ahx-Ub-VS probe labelling (fragment/DMSO); higher = less target engagement (more negative = stronger competition), active = hit call of the paper (q ≤ 0.05, log2 ratio ≤ -1)
Settings in all cases: compound concentration: 200 uM; treatment time: 3 h
USP19 = target: T1, USP19 (UniProt O94966)
T1 sequence (whole entry): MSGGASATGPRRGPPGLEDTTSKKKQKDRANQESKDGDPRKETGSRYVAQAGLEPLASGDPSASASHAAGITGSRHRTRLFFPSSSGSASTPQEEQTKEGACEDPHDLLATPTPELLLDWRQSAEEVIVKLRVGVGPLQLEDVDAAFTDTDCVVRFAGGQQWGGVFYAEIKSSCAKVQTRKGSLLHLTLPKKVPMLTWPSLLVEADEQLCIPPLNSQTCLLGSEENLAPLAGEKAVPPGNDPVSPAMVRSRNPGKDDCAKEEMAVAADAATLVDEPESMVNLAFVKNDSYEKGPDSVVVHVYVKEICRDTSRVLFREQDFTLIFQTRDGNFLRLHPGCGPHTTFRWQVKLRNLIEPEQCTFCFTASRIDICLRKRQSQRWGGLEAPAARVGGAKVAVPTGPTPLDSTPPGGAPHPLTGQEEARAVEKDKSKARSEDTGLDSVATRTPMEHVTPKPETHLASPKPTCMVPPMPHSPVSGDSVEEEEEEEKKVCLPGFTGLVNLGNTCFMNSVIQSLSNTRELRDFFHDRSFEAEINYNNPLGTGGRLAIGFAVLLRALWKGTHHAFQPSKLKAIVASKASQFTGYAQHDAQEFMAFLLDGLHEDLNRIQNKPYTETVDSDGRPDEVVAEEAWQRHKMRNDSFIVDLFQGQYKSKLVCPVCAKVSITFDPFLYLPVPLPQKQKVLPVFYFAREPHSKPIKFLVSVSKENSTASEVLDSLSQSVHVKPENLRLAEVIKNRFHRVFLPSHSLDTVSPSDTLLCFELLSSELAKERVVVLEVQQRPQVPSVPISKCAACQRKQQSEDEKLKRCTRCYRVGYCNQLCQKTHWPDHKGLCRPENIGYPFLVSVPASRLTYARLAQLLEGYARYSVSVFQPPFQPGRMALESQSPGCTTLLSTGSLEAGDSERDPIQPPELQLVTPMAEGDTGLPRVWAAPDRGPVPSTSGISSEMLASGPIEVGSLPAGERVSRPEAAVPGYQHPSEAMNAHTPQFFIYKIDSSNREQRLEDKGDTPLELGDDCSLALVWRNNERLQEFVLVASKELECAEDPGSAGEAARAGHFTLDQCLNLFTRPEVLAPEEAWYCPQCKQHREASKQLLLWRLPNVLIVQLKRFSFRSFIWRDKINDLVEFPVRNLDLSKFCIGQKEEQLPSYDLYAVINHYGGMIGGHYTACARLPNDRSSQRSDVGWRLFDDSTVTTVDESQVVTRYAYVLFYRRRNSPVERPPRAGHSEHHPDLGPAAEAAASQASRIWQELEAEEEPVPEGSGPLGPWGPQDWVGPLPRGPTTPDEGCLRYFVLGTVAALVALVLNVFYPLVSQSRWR
In short: (§1)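 HEK293T lysate, 495 µg per sample in Tris/CHAPS/IGEPAL buffer with protease inhibitors, was treated in triplicate with fragment at 200 µM or vehicle for 3 h and then with Biotin-Ahx-Ub-VS at 0.5 µM final for 1 h. Labelled DUBs were NeutrAvidin-enriched, digested with LysC and trypsin, and run by diaPASEF LC-MS/MS. Spectronaut label-free quantities were global-median-normalised, and values are average log2 fragment/vehicle ratios by unpaired t-test on proteins with ≥2 unique peptides.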

USP22 = target: T2, USP22 (UniProt Q9UPT9)
T2 sequence (whole entry): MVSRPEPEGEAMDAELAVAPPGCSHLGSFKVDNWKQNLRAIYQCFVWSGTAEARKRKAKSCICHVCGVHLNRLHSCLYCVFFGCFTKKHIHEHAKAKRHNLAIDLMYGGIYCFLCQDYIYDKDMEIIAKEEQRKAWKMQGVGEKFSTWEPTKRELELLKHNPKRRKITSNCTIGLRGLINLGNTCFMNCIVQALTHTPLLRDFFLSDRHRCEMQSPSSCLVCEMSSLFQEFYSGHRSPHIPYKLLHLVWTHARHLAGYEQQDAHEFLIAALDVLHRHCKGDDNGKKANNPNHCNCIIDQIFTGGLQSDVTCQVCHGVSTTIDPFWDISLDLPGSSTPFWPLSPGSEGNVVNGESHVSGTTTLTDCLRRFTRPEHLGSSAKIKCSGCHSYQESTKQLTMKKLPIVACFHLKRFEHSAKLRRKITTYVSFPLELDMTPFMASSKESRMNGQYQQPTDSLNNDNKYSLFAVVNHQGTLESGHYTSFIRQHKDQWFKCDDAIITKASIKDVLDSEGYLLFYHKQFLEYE
In short: as §1

USP24 = USP24 (UniProt Q9UPU5)
In short: as §1

USP25 = target: T3, USP25 (UniProt Q9UHP3)
T3 sequence (whole entry): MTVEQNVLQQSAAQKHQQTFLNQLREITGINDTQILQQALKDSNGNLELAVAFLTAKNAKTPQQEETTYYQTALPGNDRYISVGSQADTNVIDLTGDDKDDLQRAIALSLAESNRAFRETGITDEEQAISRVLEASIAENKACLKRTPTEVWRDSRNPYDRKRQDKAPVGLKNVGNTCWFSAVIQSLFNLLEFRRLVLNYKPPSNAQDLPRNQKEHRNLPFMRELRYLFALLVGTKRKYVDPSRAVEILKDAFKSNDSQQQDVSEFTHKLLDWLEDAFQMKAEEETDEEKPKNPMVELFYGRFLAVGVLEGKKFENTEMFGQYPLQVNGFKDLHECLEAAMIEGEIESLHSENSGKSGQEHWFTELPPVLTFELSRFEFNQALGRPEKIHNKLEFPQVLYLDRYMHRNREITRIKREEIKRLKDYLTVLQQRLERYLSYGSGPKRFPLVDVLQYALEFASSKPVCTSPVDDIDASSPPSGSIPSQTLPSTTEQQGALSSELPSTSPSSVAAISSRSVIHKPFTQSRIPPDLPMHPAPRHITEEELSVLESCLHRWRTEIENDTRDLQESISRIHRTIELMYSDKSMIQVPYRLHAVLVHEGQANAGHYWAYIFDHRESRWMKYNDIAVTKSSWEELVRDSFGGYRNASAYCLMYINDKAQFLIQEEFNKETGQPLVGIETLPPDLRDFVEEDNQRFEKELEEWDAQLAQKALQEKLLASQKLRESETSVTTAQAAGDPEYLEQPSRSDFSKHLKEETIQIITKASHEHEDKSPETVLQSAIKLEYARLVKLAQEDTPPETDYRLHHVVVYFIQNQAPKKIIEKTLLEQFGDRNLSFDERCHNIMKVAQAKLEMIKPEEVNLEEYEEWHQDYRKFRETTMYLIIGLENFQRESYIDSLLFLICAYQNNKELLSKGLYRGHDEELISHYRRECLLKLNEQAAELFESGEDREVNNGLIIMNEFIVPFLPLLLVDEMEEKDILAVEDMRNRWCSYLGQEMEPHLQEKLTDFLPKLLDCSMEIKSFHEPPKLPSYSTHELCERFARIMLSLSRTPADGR
In short: as §1

USP28 = target: T4, USP28 (UniProt Q96RU2)
T4 sequence (whole entry): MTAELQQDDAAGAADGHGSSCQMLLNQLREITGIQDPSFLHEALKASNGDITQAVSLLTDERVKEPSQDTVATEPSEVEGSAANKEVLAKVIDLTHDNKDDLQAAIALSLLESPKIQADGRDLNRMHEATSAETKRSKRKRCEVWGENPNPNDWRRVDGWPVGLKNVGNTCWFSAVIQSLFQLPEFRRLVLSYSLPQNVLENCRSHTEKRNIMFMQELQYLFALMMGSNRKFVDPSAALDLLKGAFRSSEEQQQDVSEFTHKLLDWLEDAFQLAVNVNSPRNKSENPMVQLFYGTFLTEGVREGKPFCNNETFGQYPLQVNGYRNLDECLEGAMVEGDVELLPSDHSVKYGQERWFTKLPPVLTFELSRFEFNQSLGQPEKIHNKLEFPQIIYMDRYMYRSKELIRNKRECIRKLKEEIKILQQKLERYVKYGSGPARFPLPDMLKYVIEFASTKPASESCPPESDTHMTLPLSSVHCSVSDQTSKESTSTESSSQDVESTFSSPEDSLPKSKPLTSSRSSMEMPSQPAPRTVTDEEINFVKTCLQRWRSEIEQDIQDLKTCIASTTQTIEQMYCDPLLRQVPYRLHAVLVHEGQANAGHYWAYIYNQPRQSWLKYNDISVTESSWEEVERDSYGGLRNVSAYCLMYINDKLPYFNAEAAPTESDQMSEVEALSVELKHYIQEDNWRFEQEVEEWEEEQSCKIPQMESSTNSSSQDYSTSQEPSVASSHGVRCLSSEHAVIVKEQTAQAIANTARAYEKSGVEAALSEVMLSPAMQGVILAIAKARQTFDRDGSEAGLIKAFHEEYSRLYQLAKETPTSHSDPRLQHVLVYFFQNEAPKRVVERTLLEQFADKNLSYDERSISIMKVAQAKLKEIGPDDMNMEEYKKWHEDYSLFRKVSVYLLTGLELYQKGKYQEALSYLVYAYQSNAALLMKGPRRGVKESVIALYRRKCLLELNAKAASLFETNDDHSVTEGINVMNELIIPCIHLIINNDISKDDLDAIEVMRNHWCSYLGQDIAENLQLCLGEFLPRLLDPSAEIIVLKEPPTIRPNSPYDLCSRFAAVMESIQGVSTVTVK
In short: as §1

Measured: log2 ratio of Biotin-Ahx-Ub-VS probe labelling

Chain of USP24 (Q9UPU5 whole entry): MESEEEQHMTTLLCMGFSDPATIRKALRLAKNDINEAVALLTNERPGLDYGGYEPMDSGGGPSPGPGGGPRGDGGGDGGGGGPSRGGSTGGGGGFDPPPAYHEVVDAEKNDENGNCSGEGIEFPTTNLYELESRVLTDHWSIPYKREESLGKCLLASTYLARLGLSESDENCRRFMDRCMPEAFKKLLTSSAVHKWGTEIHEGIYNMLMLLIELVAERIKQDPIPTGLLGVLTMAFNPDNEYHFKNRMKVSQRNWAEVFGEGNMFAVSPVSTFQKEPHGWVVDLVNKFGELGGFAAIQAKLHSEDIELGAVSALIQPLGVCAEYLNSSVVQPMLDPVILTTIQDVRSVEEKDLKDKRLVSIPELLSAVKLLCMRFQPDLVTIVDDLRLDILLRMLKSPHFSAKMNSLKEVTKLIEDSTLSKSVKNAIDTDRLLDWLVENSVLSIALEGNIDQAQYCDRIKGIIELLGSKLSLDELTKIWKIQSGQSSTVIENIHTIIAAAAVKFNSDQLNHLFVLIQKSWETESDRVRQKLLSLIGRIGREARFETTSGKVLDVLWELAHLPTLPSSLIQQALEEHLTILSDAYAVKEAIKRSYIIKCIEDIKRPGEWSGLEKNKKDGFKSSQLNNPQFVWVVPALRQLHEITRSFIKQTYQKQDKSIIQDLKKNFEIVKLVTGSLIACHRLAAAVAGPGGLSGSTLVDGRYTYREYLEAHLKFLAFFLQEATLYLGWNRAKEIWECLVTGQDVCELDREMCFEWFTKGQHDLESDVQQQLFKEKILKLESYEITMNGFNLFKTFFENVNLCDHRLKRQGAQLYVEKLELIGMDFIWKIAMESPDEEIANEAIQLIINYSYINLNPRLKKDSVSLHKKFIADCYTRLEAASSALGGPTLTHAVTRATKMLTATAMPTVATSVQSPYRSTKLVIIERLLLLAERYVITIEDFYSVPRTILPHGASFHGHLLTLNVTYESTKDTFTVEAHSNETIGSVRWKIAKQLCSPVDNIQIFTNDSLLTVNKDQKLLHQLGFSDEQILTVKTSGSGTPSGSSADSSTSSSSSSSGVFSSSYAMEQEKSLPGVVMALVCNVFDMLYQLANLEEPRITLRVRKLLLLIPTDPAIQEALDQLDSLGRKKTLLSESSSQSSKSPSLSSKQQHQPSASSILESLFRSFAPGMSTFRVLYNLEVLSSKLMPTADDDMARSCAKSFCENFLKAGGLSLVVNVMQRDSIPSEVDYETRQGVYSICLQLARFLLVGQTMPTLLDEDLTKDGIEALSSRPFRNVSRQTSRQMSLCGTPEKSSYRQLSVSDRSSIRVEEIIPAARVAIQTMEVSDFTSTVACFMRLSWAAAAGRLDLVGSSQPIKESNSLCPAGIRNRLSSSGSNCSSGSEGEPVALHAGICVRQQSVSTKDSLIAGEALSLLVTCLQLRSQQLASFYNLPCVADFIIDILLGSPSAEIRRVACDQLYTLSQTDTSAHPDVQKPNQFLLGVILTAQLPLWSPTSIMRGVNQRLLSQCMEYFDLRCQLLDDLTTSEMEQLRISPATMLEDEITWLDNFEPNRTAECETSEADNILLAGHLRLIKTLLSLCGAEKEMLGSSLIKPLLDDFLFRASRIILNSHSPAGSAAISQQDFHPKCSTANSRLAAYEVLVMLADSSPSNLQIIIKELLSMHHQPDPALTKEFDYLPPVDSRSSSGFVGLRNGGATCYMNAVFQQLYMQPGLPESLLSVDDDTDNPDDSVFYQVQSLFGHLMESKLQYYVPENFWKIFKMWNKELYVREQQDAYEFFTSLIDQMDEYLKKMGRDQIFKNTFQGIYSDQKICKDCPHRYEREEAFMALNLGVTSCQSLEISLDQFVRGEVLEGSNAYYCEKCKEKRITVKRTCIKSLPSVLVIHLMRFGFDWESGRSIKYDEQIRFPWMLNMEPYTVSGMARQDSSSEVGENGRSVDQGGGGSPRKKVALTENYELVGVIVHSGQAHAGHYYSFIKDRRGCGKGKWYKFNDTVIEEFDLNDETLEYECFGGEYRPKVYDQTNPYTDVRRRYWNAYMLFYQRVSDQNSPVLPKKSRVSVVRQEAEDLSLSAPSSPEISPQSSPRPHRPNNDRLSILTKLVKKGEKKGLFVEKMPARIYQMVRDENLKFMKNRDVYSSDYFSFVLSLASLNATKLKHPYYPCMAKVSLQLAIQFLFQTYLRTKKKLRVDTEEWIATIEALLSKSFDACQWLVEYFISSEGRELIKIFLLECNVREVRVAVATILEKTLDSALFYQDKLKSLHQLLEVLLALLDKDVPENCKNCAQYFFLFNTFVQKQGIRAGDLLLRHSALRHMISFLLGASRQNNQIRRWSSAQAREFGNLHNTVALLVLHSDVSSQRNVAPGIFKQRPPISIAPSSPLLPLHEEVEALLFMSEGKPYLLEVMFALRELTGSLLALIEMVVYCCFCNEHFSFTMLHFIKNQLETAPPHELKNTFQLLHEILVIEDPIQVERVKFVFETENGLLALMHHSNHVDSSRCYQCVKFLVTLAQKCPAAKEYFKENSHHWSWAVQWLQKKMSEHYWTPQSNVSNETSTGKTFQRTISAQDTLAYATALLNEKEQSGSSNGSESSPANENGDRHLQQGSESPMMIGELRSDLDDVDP

CNC(=O)Cn1cc(NC(=O)CCl)cn1
inactive: USP19 -0.0937 | USP22 -0.0499 | USP24 -0.146 | USP25 -0.172 | USP28 -0.486
